According to PubChem BioAssay (NCATS):
Records with an inconclusive call do not appear. Where a call stands in place of a potency, no number is given. Calls of active or inactive are those of the source. The call rests on the fitted dose curve; in most records, active means well fitted curve in the direction sought with a large enough effect; inconclusive means small, poorly fitted or top-dose-only effect, or another doubt; inactive means no such curve, though single readings can be large; an effect the other way counts as inactive or inconclusive.

Legend:
WaGa = assay: qHTS assay to identify novel small-molecules to repurpose for Merkel cell carcinoma treatment (AID 1296009); settings: MCC and control cell lines, CellTiter-Glo viability, 72 h; series mostly up to 46 µM; further: nearly all actives have a fitted effect of over 60% in size
Procedure, shortened: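 Cells exposed to NPC (8-point) and MIPE (11-point) compound dilutions for 72 hr at 37 degree celsius; viability read by CellTiter-Glo luminescence, normalized to no-cell and DMSO in-plate controls.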

C33A = assay: Primary qHTS to identify gynecologic anti-cancer compounds using libraries of approved drugs and bioactive compounds (AID 1345084); settings: Gynecologic cancer cell panel viability, ATPlite luminescence, 48 h; series mostly up to 57.5 µM; further: nearly all actives have a fitted effect of over 55% in size
Procedure, shortened: (§1)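 Five-point cytotoxicity, 48 h drug exposure at 37 C, 5% CO2, on cells seeded 16 h beforehand. ATP content read by ATPlite luminescence.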

CAOV3 = assay: as above; settings: Gynecologic cancer cell panel viability, ATPlite luminescence, 48 h; series mostly up to 57.5 µM
Procedure, shortened: as §1

CASKI = assay: as above; settings: Gynecologic cancer cell panel viability, ATPlite luminescence, 48 h; series mostly up to 57.5 µM
Procedure, shortened: as §1

Es-2 = assay: as above; settings: Gynecologic cancer cell panel viability, ATPlite luminescence, 48 h; series mostly up to 57.5 µM
Procedure, shortened: as §1

HeLa = assay: as above; settings: Gynecologic cancer cell panel viability, ATPlite luminescence, 48 h; series mostly up to 57.5 µM
Procedure, shortened: as §1

Hek293T = assay: as above; settings: Gynecologic cancer cell panel viability, ATPlite luminescence, 48 h, control line for the selectivity index; series mostly up to 57.5 µM
Procedure, shortened: as §1

JEG-3 = assay: as above; settings: Gynecologic cancer cell panel viability, ATPlite luminescence, 48 h; series mostly up to 57.5 µM
Procedure, shortened: as §1

OV90 = assay: as above; settings: Gynecologic cancer cell panel viability, ATPlite luminescence, 48 h; series mostly up to 57.5 µM
Procedure, shortened: as §1

PA-1 = assay: as above; settings: Gynecologic cancer cell panel viability, ATPlite luminescence, 48 h; series mostly up to 57.5 µM
Procedure, shortened: as §1
Potency means the concentration at half of the fitted maximal effect.

## N=c1c2c(-c3ccccc3)c(-c3ccccc3)n(Cc3ccccc3)c2ncn1C1CCC(O)CC1 (configuration not stated)
WaGa
  Potency: 2640 nM (active)

## CC(N[C@H]1C[C@H]1c1ccccc1)c1ccc2c(c1)OCCO2 (some centres not stated)
WaGa
  Potency: inactive
C33A
  Potency: inactive
CAOV3
  Potency: inactive
CASKI
  Potency: inactive
Es-2
  Potency: inactive
HeLa
  Potency: inactive
Hek293T
  Potency: inactive
JEG-3
  Potency: inactive
OV90
  Potency: inactive
PA-1
  Potency: inactive

## CC[C@@]1(O)C(=O)OCc2c1cc1n(c2=O)Cc2cc3ccccc3nc2-1
WaGa
  Potency: 20.9 nM (active)

## CC(C)(O)C=CC(=O)[C@](C)(O)[C@H]1[C@H](O)C[C@]2(C)[C@@H]3CC=C4[C@@H](C=C(O)C(=O)C4(C)C)[C@]3(C)C(=O)C[C@@]12C
WaGa
  Potency: 93.5 nM (active)

## C[C@H]1CCCC=CC2C[C@H](O)C[C@@H]2[C@H](O)C=CC(=O)O1 (some centres not stated)
WaGa
  Potency: inactive

## C[C@@H]1[C@H](O)[C@@H](C)C=CC=CCCC=CC=CC=CC=C[C@H](O[C@H]2O[C@@H](C)[C@H](O)[C@@H](N)[C@@H]2O)CC2O[C@](O)(C[C@@H](O)[C@H](O)CC[C@@H](O)C[C@@H](O)C[C@@H](O)CC(=O)O[C@H]1C)C[C@H](O)[C@H]2C(=O)O
WaGa
  Potency: inactive

## CC(=CCCC1=CCC(C2=CC(=O)OC2O)OC1O)CCC1=C(C)CCCC1(C)C (configuration not stated)
WaGa
  Potency: inactive

## CC(C)[C@H]1C(=O)N[C@H](CO)Cc2c[nH]c3cccc(c23)N1C
WaGa
  Potency: inactive

## COC(C)(C)CCCC(C)C/C=C/C(C)=C/C(=O)OC(C)C (configuration not stated)
WaGa
  Potency: inactive
C33A
  Potency: inactive
CAOV3
  Potency: inactive
CASKI
  Potency: inactive
Es-2
  Potency: inactive
HeLa
  Potency: inactive
Hek293T
  Potency: inactive
JEG-3
  Potency: inactive
OV90
  Potency: inactive
PA-1
  Potency: inactive

## Clc1ccccc1C(c1ccccc1)(c1ccccc1)n1cccn1
WaGa
  Potency: inactive

## O=[N+]([O-])c1ccc([As](=O)(O)O)cc1
WaGa
  Potency: inactive
C33A
  Potency: inactive
CAOV3
  Potency: inactive
CASKI
  Potency: inactive
Es-2
  Potency: inactive
HeLa
  Potency: inactive
Hek293T
  Potency: inactive
JEG-3
  Potency: inactive
OV90
  Potency: inactive

## Oc1ccc2c3c1O[C@H]1c4[nH]c5c(c4C[C@@]4(O)[C@@H](C2)N(CC2CC2)CC[C@]314)C[C@@]1(O)[C@H]2Cc3ccc(O)c4c3[C@@]1(CCN2CC1CC1)[C@H]5O4
WaGa
  Potency: inactive

## CC(C)[C@]12O[C@@H]1[C@@H]1O[C@]13[C@]1(O[C@H]1C[C@@H]1C4=C(CC[C@@]13C)C(=O)OC4)[C@H]2O
WaGa
  Potency: inactive

## CCOC(=O)c1cncn1[C@H](C)c1ccccc1
WaGa
  Potency: inactive

## O=C(N[C@@H](COc1ccc2[nH]c(=O)[nH]c2c1)c1ccccc1)c1cccn(Cc2ccc(F)c(F)c2)c1=O
WaGa
  Potency: inactive
C33A
  Potency: inactive
CAOV3
  Potency: inactive
CASKI
  Potency: inactive
Es-2
  Potency: inactive
HeLa
  Potency: inactive
Hek293T
  Potency: inactive
JEG-3
  Potency: inactive
OV90
  Potency: inactive
PA-1
  Potency: inactive

## Nc1ccc(Sc2ccc(N)cc2)cc1
WaGa
  Potency: inactive
C33A
  Potency: inactive
CAOV3
  Potency: inactive
CASKI
  Potency: inactive
Es-2
  Potency: inactive
HeLa
  Potency: inactive
Hek293T
  Potency: inactive
JEG-3
  Potency: inactive

## Cc1nc(-c2ccc(-c3ccc(C(=O)N4CCc5cc6c(cc54)C4(CCN(C)CC4)CO6)cc3)c(C)c2)no1
WaGa
  Potency: inactive

## O=C(NCC1CCOCC1)c1cnc(Nc2ccc(Cl)cc2Cl)nc1C(F)(F)F
WaGa
  Potency: inactive
C33A
  Potency: inactive
CAOV3
  Potency: inactive
CASKI
  Potency: inactive
Es-2
  Potency: inactive
HeLa
  Potency: inactive
Hek293T
  Potency: inactive
JEG-3
  Potency: inactive
OV90
  Potency: inactive
PA-1
  Potency: inactive

## O=c1[nH]c2ccccc2n1C1CCN(Cc2ccc(-c3[nH]c4cc5ncnc5cc4nc3-c3ccccc3)cc2)CC1
WaGa
  Potency: inactive

## CN1[C@H]2CC(O)C[C@H]1[C@H]1O[C@H]12 (some centres not stated)
WaGa
  Potency: inactive

## O=[N+]([O-])c1c(Cl)c(Cl)cc(Cl)c1Cl
WaGa
  Potency: inactive
C33A
  Potency: inactive
CAOV3
  Potency: inactive
CASKI
  Potency: inactive
Es-2
  Potency: inactive
HeLa
  Potency: inactive
Hek293T
  Potency: inactive
JEG-3
  Potency: inactive
OV90
  Potency: inactive
PA-1
  Potency: inactive

## CN[C@@H](C)[C@H](O)c1ccccc1
WaGa
  Potency: inactive
C33A
  Potency: inactive
CAOV3
  Potency: inactive
CASKI
  Potency: inactive
Es-2
  Potency: inactive
HeLa
  Potency: inactive
Hek293T
  Potency: inactive
JEG-3
  Potency: inactive
OV90
  Potency: inactive
PA-1
  Potency: inactive

## CSCC[C@@H](NC(=O)[C@@H](Cc1ccccc1)NC(=O)CNC(=O)CNC(=O)[C@@H](N)Cc1ccc(O)cc1)C(=O)O
WaGa
  Potency: inactive

## COc1ccc2c(c[n+](C)c3c4cc5c(cc4ccc23)OCO5)c1OC
WaGa
  Potency: 3320 nM (active)

## CC(C)(C)c1cc(C=C(C#N)C#N)cc(Br)c1O
WaGa
  Potency: inactive

## CC(=O)Nc1ccc(OC[C@](C)(O)C(=O)Nc2ccc([N+](=O)[O-])c(C(F)(F)F)c2)cc1
WaGa
  Potency: inactive
C33A
  Potency: inactive
CAOV3
  Potency: inactive
CASKI
  Potency: inactive
Es-2
  Potency: inactive
HeLa
  Potency: inactive
Hek293T
  Potency: inactive
JEG-3
  Potency: inactive
OV90
  Potency: inactive
PA-1
  Potency: inactive

## C=C[C@@H]1CN2CCC1C[C@@H]2[C@@H](O)c1ccnc2ccccc12 (some centres not stated)
WaGa
  Potency: inactive

## O=C1C=CC[C@@H]2[C@H]3CCCN4CCC[C@@H](CN12)[C@@H]34
WaGa
  Potency: inactive
C33A
  Potency: inactive
CAOV3
  Potency: inactive
CASKI
  Potency: inactive
Es-2
  Potency: inactive
HeLa
  Potency: inactive
Hek293T
  Potency: inactive
JEG-3
  Potency: inactive
OV90
  Potency: inactive
PA-1
  Potency: inactive

## C[C@]12COC(=O)C[C@@H]1CC[C@@H]1[C@H]2CC[C@@]2(C)[C@H]1CC[C@]2(C)O
WaGa
  Potency: inactive

## CC[C@H]1C=CC=CC[C@@H](C)[C@H](O)[C@@](C)(O)C(=O)[C@@H](C)[C@H](O)[C@@H](C)C(=O)[C@@H](C)[C@H](O)[C@@H](C)C=CC(=O)O[C@@H]2[C@@H](C)[C@H](CC1)O[C@]1(CC[C@H](C)[C@H](C[C@@H](C)O)O1)[C@H]2C
WaGa
  Potency: 662 nM (active)

## COc1ccc2c(c1)CN(C)CC2c1ccc(Cl)c(Cl)c1 (configuration not stated)
WaGa
  Potency: inactive

## C#CC1(O)CCC2C3CCC4=CC(=O)CCC4(C)C3CCC21C (configuration not stated)
WaGa
  Potency: inactive

## CCC(=O)OC1CCC2C3CCC4=CC(=O)CC[C@@]4(C)C3CC[C@]12C (some centres not stated)
WaGa
  Potency: inactive

## CCN1C[C@]2(OC(=O)c3ccccc3NC(C)=O)CC[C@H](OC)[C@@]34[C@H]5CC6[C@@H](OC)C[C@](O)(C(C[C@@H]23)[C@@H]14)[C@@]5(O)[C@@H]6OC
WaGa
  Potency: inactive

## CC[C@@H](C(N)=O)N1CCCC1=O
WaGa
  Potency: inactive

## CC(=O)OCC1=C(C(=O)O)N2C(=O)[C@@H](N)[C@@H]2SC1
WaGa
  Potency: inactive

## OCCCBr
WaGa
  Potency: inactive
C33A
  Potency: inactive
CAOV3
  Potency: inactive
CASKI
  Potency: inactive
Es-2
  Potency: inactive
HeLa
  Potency: inactive
Hek293T
  Potency: inactive
JEG-3
  Potency: inactive
OV90
  Potency: inactive

## CC(O)=C(C#N)C(=O)Nc1cc(Br)ccc1Br
WaGa
  Potency: inactive

## c1cc2c(cc1[C@H]1OC[C@H]3[C@H]1CO[C@H]3c1ccc3c(c1)OCO3)OCO2
WaGa
  Potency: inactive

## CC[C@@H]1[C@@H](C)O[C@@](O)([C@@H](C)[C@H](O)[C@H](C)[C@H]2OC(=O)C=CC=C[C@@H](C)[C@@H]([C@@H](C)[C@@H](O)[C@H](C)[C@@]3(O)C[C@H](O[C@H]4C[C@H](O)[C@H](O)[C@H](C)O4)[C@H](CC)[C@@H](C)O3)OC(=O)C=CC=C[C@@H]2C)C[C@H]1O[C@H]1C[C@H](O)[C@H](O)[C@H](C)O1
WaGa
  Potency: 2640 nM (active)

## O=c1[nH]c2ccc(Cl)cc2c(N[C@@H]2CN3CCC2CC3)c1-c1nc2ccccc2[nH]1
WaGa
  Potency: 1480 nM (active)
C33A
  Potency: inactive
CASKI
  Potency: 10000 nM (active)
Es-2
  Potency: 447 nM (active)
HeLa
  Potency: 3160 nM (active)
OV90
  Potency: 5010 nM (active)
PA-1
  Potency: 2240 nM (active)
